A number with no mark means an inactive call. Records with an inconclusive call do not appear. The source made the active and inactive calls. Unless noted, the call rests on the fitted dose curve.

Assay [1] is described as follows: Nuclear factor erythroid 2-related factor 2/antioxidant responsive element (Nrf2/ARE) small molecule agonists: luciferase reporter gene qHTS assay in human keratinocytes (AID 1919969). Further: nearly all actives have a fitted effect of over 35% in size. Further: potency means the concentration at half of the fitted maximal effect.
Assay [2] has as its target Gonadotropin-releasing hormone receptor (Homo sapiens) (UniProt P30968). The assay can be described thus: Human gonadotropin-releasing hormone receptor (GnRHR) small molecule agonists, calcium flux assay in GnRHR-HEK293 cells (AID 1920063). Further: nearly all actives have a fitted effect of over 35% in size. The procedure, abridged:
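Fluorescence kinetics (480 nm excitation, 540 nm emission; 3 min, 1 s steps) report calcium mobilisation in human GnRHR-HEK293 cells in agonist mode. Dye incubation: 1 h, 37 C.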

In assay [3] the target is KiSS-1 receptor (Homo sapiens) (UniProt Q969F8). The assay can be described thus: Human kisspeptin (KISS1R) small molecule agonists, calcium flux assay in KISS1R-HEK293 cells (AID 1920064; active means well fitted activation curve with a large enough effect in the repeat runs). In short, it runs like this:
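Measures KISS1R agonism through calcium-sensitive dye fluorescence in stably transfected HEK293 cells, read for 3 min after pin-tool compound delivery; 15-point titrations in triplicate.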
For orientation: A change in cytosolic calcium serves as a functional read-out for many receptors and channels.

The nature of assay [4]: G protein-coupled receptor (GPCR) small molecule agonists, calcium flux assay: HEK293 wild type cell line counter screen (AID 1920065). The procedure, abridged:
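Readout: fluorescence at 480 nm excitation/540 nm emission, sampled at 1 s intervals for 3 min. Cells had been cultured 18 h, then dye-loaded 1 h at 37 C before compound or ATP addition.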

A short description of assay [5]: p53 small molecule agonists, cell-based qHTS assay with rat liver microsomes (AID 1963578). The procedure, abridged: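 Compound in DMSO added to p53RE-bla cells 5 h post-plating; rat microsomes/NADPH 0.5 mg/mL final; 16 h, 37 C; LiveBLAzer 2 h RT.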
On the technique in general: In qHTS, concentration-response curves come from the screen itself.

Assay [6] is described as follows: p53 small molecule agonists, cell-based qHTS assay with human liver microsomes: qHTS cell viability counter screen (AID 1963579). Further: nearly all actives have a fitted effect of over 45% in size. Further: potency means the concentration at half of the fitted maximal effect. In short, it runs like this: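 HLM-supplemented (0.5 mg/mL final) and NADPH-supplemented (0.5 mg/mL final) p53RE-bla cultures, 4,000 cells per well, were dosed with compounds in DMSO for 16 h at 37 C; luminescent ATP detection (CellTiter-Glo, 30 min, room temperature) quantified surviving cells.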

Assay [7] in a line: p53 small molecule agonists, cell-based qHTS assay with rat liver microsomes: qHTS cell viability counter screen (AID 1963580). Further: nearly all actives have a fitted effect of over 45% in size. The procedure, abridged:
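In HCT-116 cells carrying a p53 response element-bla reporter, compounds were metabolically activated in situ by rat liver microsomes with NADPH over 16 h. Cell ATP content then served as the cytotoxicity measure.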

Assay [8] is described as follows: p53 small molecule agonists, cell-based qHTS assay (AID 1963582; active means well fitted activation curve with a large enough effect in the signal ratio in the repeat runs, not every such curve was filed as active; the % refers to the signal ratio; further: potency means the concentration at half of the fitted maximal effect). The procedure, abridged:
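Compounds are pin-transferred in DMSO onto p53RE-bla cells and incubated 16 h at 37 C. The B/G FRET beta-lactamase substrate is then applied for 2 h at RT and fluorescence recorded.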

The target of assay [9] is 5-hydroxytryptamine receptor 2A (Homo sapiens) (UniProt P28223). The assay can be described thus: 5-hydroxytryptamine receptor 2A (HTR2A) small molecule antagonists, cell-based qHTS assay (AID 1963586). Further: nearly all actives have a fitted effect of over 45% in size. Further: potency means the concentration at half of the fitted maximal effect. The procedure, abridged: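 Antagonist-mode intracellular calcium assay: DOI (4 nM) added after 5 min compound pre-incubation at room temperature to dye-loaded HTR2A-CHO cells. Fluorescence followed for 3 min, sampled every second.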
Sequence of 5-hydroxytryptamine receptor 2A (Homo sapiens) (P28223 whole entry, looked up): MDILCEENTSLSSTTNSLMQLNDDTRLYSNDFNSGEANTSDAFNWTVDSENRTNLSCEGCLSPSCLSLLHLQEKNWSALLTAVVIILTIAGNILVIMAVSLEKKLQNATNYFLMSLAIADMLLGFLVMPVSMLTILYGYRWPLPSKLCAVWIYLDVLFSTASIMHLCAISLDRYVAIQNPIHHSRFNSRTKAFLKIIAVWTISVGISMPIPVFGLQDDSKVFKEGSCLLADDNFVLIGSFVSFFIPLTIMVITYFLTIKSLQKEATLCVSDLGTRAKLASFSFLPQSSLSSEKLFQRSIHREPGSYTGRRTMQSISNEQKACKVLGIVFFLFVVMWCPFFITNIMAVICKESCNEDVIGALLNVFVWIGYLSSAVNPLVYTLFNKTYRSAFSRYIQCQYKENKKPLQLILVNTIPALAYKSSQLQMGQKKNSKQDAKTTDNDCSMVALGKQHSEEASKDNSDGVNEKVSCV

The target is the same in assay [10]. The assay can be described thus: 5-hydroxytryptamine receptor 2A (HTR2A) small molecule agonists, cell-based qHTS assay (AID 1963587). Further: nearly all actives have a fitted effect of over 30% in size. In short, it runs like this: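 HTR2A-CHO cells, plated 18 h at 37 C/5% CO2, dye-loaded 1 h at 37 C; compounds in DMSO added by pin tool (agonist mode). Intracellular calcium flux read as kinetic fluorescence on FDSS over 2 min at 1 s intervals.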

For assay [11], the target named is Muscarinic acetylcholine receptor M1 (Homo sapiens) (UniProt P11229). The assay can be described thus: Cholinergic receptor muscarinic 1 (CHRM1) small molecule agonists, cell-based qHTS assay (AID 1963589). Further: nearly all actives have a fitted effect of over 35% in size. The procedure, abridged: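 Each compound was tested at 15 concentrations across three independent runs on dye-loaded CHO cells stably expressing human CHRM1, reading intracellular calcium fluorescence kinetically at 1 sec intervals.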
Sequence of Muscarinic acetylcholine receptor M1 (Homo sapiens) (P11229 whole entry, looked up): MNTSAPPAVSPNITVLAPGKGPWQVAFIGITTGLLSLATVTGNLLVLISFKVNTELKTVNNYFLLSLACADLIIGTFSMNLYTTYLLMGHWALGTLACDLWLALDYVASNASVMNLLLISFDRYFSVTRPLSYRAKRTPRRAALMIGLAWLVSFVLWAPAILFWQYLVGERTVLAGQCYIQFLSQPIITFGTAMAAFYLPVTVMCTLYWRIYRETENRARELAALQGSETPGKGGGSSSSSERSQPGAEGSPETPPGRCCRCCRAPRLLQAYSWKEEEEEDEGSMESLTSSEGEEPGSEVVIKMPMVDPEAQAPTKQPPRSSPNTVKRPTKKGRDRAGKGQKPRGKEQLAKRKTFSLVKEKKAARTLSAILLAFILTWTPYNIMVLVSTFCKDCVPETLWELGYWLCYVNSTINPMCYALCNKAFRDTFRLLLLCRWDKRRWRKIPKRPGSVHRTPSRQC

The target of assay [12] is D(2) dopamine receptor (Homo sapiens) (UniProt P14416). The assay can be described thus: Dopamine D2 receptor (DRD2) small molecule agonists, cell-based qHTS assay (AID 1963594). Further: nearly all actives have a fitted effect of over 35% in size. The procedure, abridged:
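HEK293 cells stably expressing DRD2 were cultured 24 h at 37 C, then given Ro20-1724 (0.1 mM final) and compounds for 10 min at room temperature. NKH477 (200nM) was then added for 30 min. cAMP was read by HTRF.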

Assay [13] can be described thus: p53 small molecule agonists, cell-based qHTS assay with human liver microsomes (AID 1963577).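 Further: p53 response element beta-lactamase reporter cells with liver microsomes plus NADPH.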 In short, it runs like this:
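Reporter activation was measured by LiveBLAzer fluorescence intensity in p53RE-bla cells, which had been exposed to compounds for 16 h at 37 C alongside 0.5 mg/mL human liver microsomes and 0.5 mg/mL NADPH (final concentrations).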

The nature of assay [14]: p53 small molecule agonists, cell-based qHTS assay: qHTS cell viability counter screen (AID 1963581). Further: nearly all actives have a fitted effect of over 45% in size. Further: potency means the concentration at half of the fitted maximal effect. In short, it runs like this: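 In the same plates used for the p53 bla reporter, HCT-116 cells given compounds for 16 h at 37 C received CellTiter-Glo; luminescence was recorded 30 min later at room temperature.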
The target of assay [15] is Muscarinic acetylcholine receptor M1 (Homo sapiens) (UniProt P11229). The assay can be described thus: Cholinergic receptor muscarinic 1 (CHRM1) small molecule antagonists, cell-based qHTS assay (AID 1963588). Further: nearly all actives have a fitted effect of over 40% in size. The procedure, abridged:
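CHRM1-CHO calcium-flux assay, antagonist mode. Cells were seeded 18 h, dye-loaded 1 h at 37 C and given compound for 5 min at RT, then acetylcholine was added at 50nM. FDSS fluorescence was read 3 min; 15 concentrations, three runs.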

Assay [16] is described as follows: cAMP Responsive Elements (CRE) small molecule agonists, cell-based qHTS assay (AID 1963590). In short, it runs like this: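 Cell line: CRE-bla HEK 293T; medium DMEM/10% dialyzed FBS/0.1 mM NEAA/1 mM pyruvate/25 mM HEPES; 3 h compound exposure; beta-lactamase FRET readout after 2 h substrate loading at RT.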
A short description of assay [17]: cAMP Responsive Elements (CRE) small molecule antagonists, cell-based qHTS assay (AID 1963591; active means well fitted inhibition curve with a large enough effect in the signal ratio in the repeat runs, not every such curve was filed as active; the % refers to the signal ratio). The procedure, abridged:
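Inhibition of NKH477-driven (0.25 uM final) CRE-beta-lactamase signal in HEK293T cells, 3 h compound exposure at 37 °C, detected by FRET substrate fluorescence.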

The target in assay [18] is Beta-2 adrenergic receptor (Homo sapiens) (UniProt P07550). The assay can be described thus: Adrenergic beta2 receptor (ADRB2) small molecule antagonists, cell-based qHTS assay (AID 1963592). Further: series mostly up to about 92 µM; nearly all actives have a fitted effect of over 50% in size. In short, it runs like this: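 Cells (CHO, stable ADRB2 overexpression) incubated 18-20hr at 37C; compounds added from DMSO; agonist mix (1nM isoproterenol, 100uM IBMX, 25uM Ro-20-1724) added; 0.5hr RT; d2-cAMP and anti-cAMP-cryptate added; 1hr RT; 665/615 nm read.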
Sequence of Beta-2 adrenergic receptor (Homo sapiens) (P07550 whole entry, looked up): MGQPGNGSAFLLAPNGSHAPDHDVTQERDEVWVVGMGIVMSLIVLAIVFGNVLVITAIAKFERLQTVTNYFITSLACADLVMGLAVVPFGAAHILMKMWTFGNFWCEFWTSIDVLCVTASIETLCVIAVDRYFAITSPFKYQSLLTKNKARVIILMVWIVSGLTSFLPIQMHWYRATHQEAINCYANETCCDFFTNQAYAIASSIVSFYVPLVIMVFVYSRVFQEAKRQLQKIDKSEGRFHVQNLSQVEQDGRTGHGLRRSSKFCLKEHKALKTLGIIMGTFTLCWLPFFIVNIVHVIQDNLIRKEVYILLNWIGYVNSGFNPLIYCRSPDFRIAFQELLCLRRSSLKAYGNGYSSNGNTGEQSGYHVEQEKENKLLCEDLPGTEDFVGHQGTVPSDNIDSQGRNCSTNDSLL

Assay [19] addresses D(2) dopamine receptor (Homo sapiens) (UniProt P14416). The assay can be described thus: Dopamine D2 receptor (DRD2) small molecule antagonists, cell-based qHTS assay (AID 1963595; active means well fitted inhibition curve with a large enough effect in the signal ratio in the repeat runs, with a control signal flat; the % refers to the signal ratio). The procedure, abridged:
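HEK293 cells stably expressing DRD2, preincubated with 0.1 mM Ro20-1724 and compounds 10 min, were stimulated with 200 nM NKH477 plus 12 nM quinpirole for 30 min at room temperature; cAMP measured by HTRF (665/620 nm).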

The target in assay [20] is Beta-2 adrenergic receptor (Homo sapiens) (UniProt P07550). The assay can be described thus: Adrenergic beta2 receptor (ADRB2) small molecule agonists, cell-based qHTS assay (AID 1963593).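 Further: CHO cells stably overexpressing human ADRB2.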 The procedure, abridged:
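CHO cells stably over-expressing ADRB2 were plated overnight at 37C, then dosed with compounds plus a stimulation mix containing 100uM IBMX and 25uM Ro-20-1724 for 0.5hr at room temperature. cAMP was measured by HTRF competition, 1hr.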

Sequence of KiSS-1 receptor (Homo sapiens) (Q969F8 whole entry, looked up): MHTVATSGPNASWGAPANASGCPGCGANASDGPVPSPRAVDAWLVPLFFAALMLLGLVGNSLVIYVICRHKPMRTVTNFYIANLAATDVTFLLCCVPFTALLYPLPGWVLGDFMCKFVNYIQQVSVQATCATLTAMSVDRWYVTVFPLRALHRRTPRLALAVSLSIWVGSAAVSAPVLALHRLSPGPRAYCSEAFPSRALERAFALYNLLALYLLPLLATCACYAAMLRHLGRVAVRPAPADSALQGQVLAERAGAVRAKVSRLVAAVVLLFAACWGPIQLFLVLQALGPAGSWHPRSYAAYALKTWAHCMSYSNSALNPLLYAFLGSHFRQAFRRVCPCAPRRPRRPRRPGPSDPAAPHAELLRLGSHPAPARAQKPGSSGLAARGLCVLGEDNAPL
Sequence of Gonadotropin-releasing hormone receptor (Homo sapiens) (P30968 whole entry, looked up): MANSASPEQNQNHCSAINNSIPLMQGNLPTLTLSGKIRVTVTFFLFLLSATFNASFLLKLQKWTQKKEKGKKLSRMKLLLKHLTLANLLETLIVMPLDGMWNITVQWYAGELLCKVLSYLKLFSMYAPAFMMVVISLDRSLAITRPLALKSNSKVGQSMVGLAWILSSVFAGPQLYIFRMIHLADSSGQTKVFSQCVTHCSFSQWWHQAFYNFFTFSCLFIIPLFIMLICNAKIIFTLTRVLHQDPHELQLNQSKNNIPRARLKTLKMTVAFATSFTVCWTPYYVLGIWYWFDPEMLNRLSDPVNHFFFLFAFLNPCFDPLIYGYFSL
Sequence of D(2) dopamine receptor (Homo sapiens) (P14416 whole entry, looked up): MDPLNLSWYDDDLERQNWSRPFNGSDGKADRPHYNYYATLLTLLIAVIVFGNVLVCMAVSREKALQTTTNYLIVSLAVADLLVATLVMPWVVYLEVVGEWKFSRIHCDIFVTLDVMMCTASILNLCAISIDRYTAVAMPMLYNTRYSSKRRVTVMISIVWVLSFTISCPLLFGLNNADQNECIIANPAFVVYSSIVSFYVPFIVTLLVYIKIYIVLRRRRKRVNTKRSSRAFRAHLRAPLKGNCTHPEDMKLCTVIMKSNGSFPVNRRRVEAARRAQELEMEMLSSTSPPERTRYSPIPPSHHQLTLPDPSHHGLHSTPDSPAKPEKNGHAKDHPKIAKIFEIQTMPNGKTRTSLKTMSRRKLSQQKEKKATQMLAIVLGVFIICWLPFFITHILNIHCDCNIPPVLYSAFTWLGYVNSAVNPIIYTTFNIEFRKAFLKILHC

As for `CN1CCCC(n2nc(Cc3ccc(Cl)cc3)c3ccccc3c2=O)CC1` (stereo unspecified), the Potency entry in [1], in [2], in [5], in assay [6], in assay [7] and in assay [8] was “inactive” each time. Moreover, the Potency entry in assay [10], in assay [11] and in assay [12] was “inactive” in each case. In addition, the outcome in assay [3] and in [4] was inactive. Besides, in assay [9], the Potency was 0.46 µM (active).

Regarding `OCC(O)c1ccccc1` (stereo unspecified), the Potency result in [1], in assay [2], in assay [13], in [6], in assay [7] and in [14] was “inactive” in each case. Moreover, the Potency result in assay [8], in assay [9], in assay [10], in assay [15], in assay [11] and in [16] was “inactive” each time. In addition, the Potency entry in [17], in [18], in [12] and in assay [19] was “inactive” each time. For the same compound, in assay [3], the outcome was inactive.

For `O=C1c2cccc(O)c2C(=O)c2c(O)cc(CO)cc21`, the Potency in assay [1] is 13.7 µM (active). Further, the Potency result in assay [2], in [13], in assay [6], in assay [7], in assay [14] and in assay [8] was “inactive” in each case. Further, the Potency result in [9], in assay [10], in assay [15], in [11], in assay [17] and in assay [18] was “inactive” throughout. Besides, the Potency entry in assay [20], in assay [12] and in assay [19] was “inactive” each time. Besides, the outcome in assay [3] and in assay [4] was inactive.

On to `ICCc1ccccc1`, for which the Potency in assay [1] is 67.2 µM (active); in assay [6], 28.3 µM (active). In addition, the Potency result in [2], in assay [5], in assay [7], in assay [9], in assay [15] and in assay [11] was “inactive” in each case. In addition, the Potency entry in assay [16], in [18], in [12] and in assay [19] was “inactive” each time. Moreover, the outcome in [3] and in [4] was inactive.

Take `C=CC(OCC)OCC`: the Potency result in assay [2], in assay [13], in assay [5], in assay [6], in assay [7] and in [14] was “inactive” each time. In addition, the Potency result in [8], in assay [9], in assay [10], in [15], in assay [11] and in assay [16] was “inactive” in each case. Further, the Potency entry in assay [17], in [18], in [12] and in assay [19] was “inactive” each time. Also, the outcome in assay [3] and in assay [4] was inactive.

`COc1cc(NS(=O)(=O)c2ccc(N)cc2)nc(OC)n1`: the Potency entry in [1], in assay [2], in [13], in assay [5], in [7] and in assay [14] was “inactive” in each case. Further, the Potency result in assay [8], in assay [16], in [17], in assay [18] and in assay [12] was “inactive” throughout. Further, in [3], the result was inactive.

For the compound `CC(C)=CCC1=C(O)c2ccccc2C(=O)C1=O`, the Potency in assay [1] is 60.8 µM (active); in assay [14], 3.61 µM (active); in assay [8], 4.06 µM (active). In addition, the result in assay [3] and in [4] was inactive. The Potency entry in [13], in assay [5], in assay [6], in [7], in assay [10] and in assay [15] was “inactive” in each case. For the same compound, the Potency entry in [11], in [17], in assay [20] and in assay [12] was “inactive” each time.

The values above are taken from PubChem BioAssay (Tox21).
